Screening results (PubChem BioAssay)
Prx2 Sm inh: inhibitors of Schistosoma mansoni peroxiredoxin 2 | Potency, µM | 65,000 compounds, 0.07% hits | S. mansoni Prx2 activity coupled to TGR/GSH (TGR is thioredoxin glutathione reductase), NADPH fluorescence loss, qHTS | AID 448
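Coupled assay in which S. mansoni TGR passes NADPH reducing equivalents via glutathione to Prx2, which reduces H2O2. Compounds were preincubated 15 min at room temperature with 25 nM TGR/50 nM Prx2 mix. Kinetic NADPH fluorescence loss (ex 365/em 450 nm) was monitored.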
AmpC det inh: blocks E. coli AmpC beta-lactamase in presence of detergent; P00811; purified AmpC, nitrocefin hydrolysis with detergent; Potency, µM (titrated, usually from 28.7 µM), inactives show at the top dose activity change, negative = inhibition; 71,000 compounds, 0.09% hits; AID 584; active = well fitted curve in the direction sought with a large enough effect; inconclusive = small, poorly fitted or top-dose-only effect; also: % is scaled to controls: 0 for no effect and ±100 for the full control effect
Target sequence (P00811 whole entry, looked up): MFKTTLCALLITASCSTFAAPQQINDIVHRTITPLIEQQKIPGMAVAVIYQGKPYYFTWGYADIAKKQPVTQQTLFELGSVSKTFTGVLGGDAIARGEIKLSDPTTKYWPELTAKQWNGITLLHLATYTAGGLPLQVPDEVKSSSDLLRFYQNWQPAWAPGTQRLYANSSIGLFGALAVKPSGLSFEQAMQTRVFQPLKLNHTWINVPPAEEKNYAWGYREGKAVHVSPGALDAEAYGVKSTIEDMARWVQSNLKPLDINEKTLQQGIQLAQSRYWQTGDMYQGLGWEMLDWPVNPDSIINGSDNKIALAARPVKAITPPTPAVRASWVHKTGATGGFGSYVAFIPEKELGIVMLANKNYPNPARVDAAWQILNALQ
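E. coli AmpC (5.3 nM) in 20 mM phosphate pH 7.0 with 0.01% Triton X-100, preincubated 15 min RT with compound; nitrocefin (2 uL of 800 uM stock) hydrolysis followed by 480 nm absorbance every 20 s over 4 min.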
AmpC inh no det: blocks E. coli AmpC beta-lactamase in absence of detergent | P00811 | AmpC nitrocefin hydrolysis, absorbance 480 nm, no detergent | Potency, µM (highest dose often 28.7 µM), for the others: at the highest dose activity change, negative = inhibition | 71,000 compounds, 1.8% hits; also: % of control where 0% means no effect
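AmpC, 20 mM phosphate pH 7.0; 15 min cpd preinc, RT; start with nitrocefin (800 uM stock); A480 kinetic read, 20 s intervals, 4 min. No-enzyme wells = negative control.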
Anthrax LT inh: anthrax lethal toxin internalization inhibition; 70,000 compounds, 0.67% hits; Potency, µM (top dose mostly 40 µM), for inactives: top-dose activity change, negative = inhibition, usual class: inhibitors; Cells, anthrax lethal toxin internalization, FRET ratio (460/530); also: % is scaled to controls: 0 for no effect and ±100 for the full control effect; nearly all actives have a fitted effect of over 50% in size
An asterisk follows results filed as active; ? = inconclusive; nt = no result shown; ! = not active in a repeat; [ ] = another dose, or the depositor's remark. Compounds with a hit are over-represented: about 2.4% of the library has one in this group of screens. Unless noted, calls follow the shape of the full dose curve. Potency is read from the fitted curve at half-maximal effect.

SMILES	Prx2 Sm inh	AmpC det inh	AmpC inh no det	Anthrax LT inh
NC(=NCCCCCCN=C(N)/N=C(\N)Nc1ccc(Cl)cc1)/N=C(\N)Nc1ccc(Cl)cc1	>57	1%	2.5µM*	?
Cc1ccc(C)c2[nH]c(=O)c(CN(CCN3CCCC3)C(=O)Nc3cccc(Cl)c3)cc12	>57	-3%	98%	7.9µM*
Cc1ccc(NC(=O)CSc2nnc(Cn3c(=O)sc4ccccc43)n2C)cc1Cl	>57	8%	4µM*[single pt active]	5%
CC(C)NC(=O)N1CC[C@@]2(CCCN(C(=O)c3ccncc3)C2)C1	>57	-5%	-15%	-7%
N#C/C(=C\c1ccc(O)c(O)c1)C(N)=S	?	-1%	-20%	25µM*!
COc1ccc(Cn2c(C)nc3c(c2=O)c2nc4ccccc4nc2n3Cc2ccco2)cc1	>57	13%	49%	?
Fc1ccc(OCc2nc(-c3ccc(Br)o3)no2)c(F)c1	>57	10%	2.5µM*[single pt active]	?
CCOC(=O)c1c(NC(=O)Cc2cccs2)sc2c1CCCC2	>57	-6%	?	13µM*
C/C(=C\C(=O)c1ccncc1)Nc1ccccc1O	nt	5%	0%	2.5µM*
CC(C)C[C@H](N)c1nnc(S(=O)(=O)Cc2ccc(F)cc2)o1	>57	2.5µM*	2.5µM*	?
COc1ccccc1NC(=O)Cn1nnc(-c2ccccc2NC(=O)c2ccco2)n1	>57	4%	-21%	-5%
CCN(CC)CCNC(=O)c1cc2c(=O)n(C)c3ccccc3c2n1C	>57	9%	?	?
CC1(C(=O)NC2CCCCC2)CCC(=O)N1Cc1cccnc1 (centres undefined)	>57	11%	4µM*[single pt active]	2%
CN1CCN(c2ncc3nc(-c4cccs4)c(=O)n(CCc4ccccc4)c3n2)CC1	>57	1%	107%	?
COc1cccc(C(=O)Nc2ccc(C)cc2)c1	>57	2%	-15%	-17%
Fc1ccccc1N1CCN(CCCNc2ccc3nncn3n2)CC1	>57	15%	4µM*[single pt active]	-14%
O=P(O)(O)O	nt	8%	-6%	-5%
CCN(CC)C[C@@H]1CCCCN1CC(=O)N1c2ccccc2C(=O)Nc2cccnc21	>57	0%	27%	?
Cn1c(=O)c2cc(S(=O)(=O)N3CCOCC3)ccc2n(C)c1=O	>57	-2%	-4%	2%
CCOC(=O)c1cnc2c(C)c(Cl)ccc2c1N1CCOCC1	>57	14%	4µM*[single pt active]	0%
O=C(NCc1ccccc1)c1noc2c1CCCC2	>57	-3%	3%	2%
Oc1ccc(Cc2nccc3cc(O)c(O)cc23)cc1O	>57	-2%[5.75 µM]	-10%[5.75 µM]	-17%[8 µM]
Cn1c(C(=O)NCCc2c[nH]c3ccccc23)cc2sccc21	>57	12%	-6%	?
CC(C)Oc1ccc(NC(N)=O)cc1	>57	-2%	20%	?
O=C1c2ccccc2C(O)N1Cc1ccc2c(c1)OCO2 (centres undefined)	>57	13%	4µM*[single pt active]	-5%
SMILES	Prx2 Sm inh	AmpC det inh	AmpC inh no det	Anthrax LT inh
O=c1oc2ccccc2n1CCn1c2ccccc2c2nc3ccccc3nc21	>57	-3%	-4%	9%
CC(=O)c1ccc(OCC(O)CN2CCN(Cc3ccccc3)CC2)cc1 (centres undefined)	>57	14%	4µM*[single pt active]	-8%
Cn1c(=O)c(-c2ccc(Cl)cc2)nc2cnc(OCc3ccccc3)nc21	>57	-1%	4%	?
CN1CCN(c2ccnc(-c3ccoc3)n2)CC1	?	4%	36%	-13%
C/C(=N\NC(N)=S)c1ccc[nH]1	>57	-3%[5.75 µM]	-5%[5.75 µM]	-4%[8 µM]
COc1ccccc1S(=O)Cc1ccc(C(=O)NC2CCCC2)o1 (centres undefined)	>57	11%	4µM*[single pt active]	-19%
